Records with an inconclusive call do not appear. The source made the active and inactive calls. Calls come from the whole dose curve; as a rule, active = well fitted inhibition curve with a large enough effect; inconclusive = small, poorly fitted or top-dose-only effect; inactive = flat fitted curve, though single readings scatter.
test system: Trypanosoma brucei 6-phosphofructokinase (PFK); assay: Confirmatory Assay to Find Inhibitors of T. brucei phosphofructokinase: ATP-depletion Assay; conditions: recombinant T. brucei PFK, Kinase-Glo ATP depletion luminescence; series mostly up to 57.5 µM
Text: Various species of the protozoan family Trypanosomatidae are responsible for a range of serious human diseases in tropical and subtropical areas of the world. […] Many of the disorders caused by trypanosomatids are fatal if left untreated, but most currently used drugs are inefficient and toxic. […] Oxidative metabolism involving the mitochondrial tricarboxylic acid cycle and oxidative phosphorylation are repressed in these parasites, and recent RNA interference (RNAi) experiments have shown that even partial depletion of certain individual glycolytic enzymes can lead to the death of cultured parasites. One such glycolytic enzyme, phosphofructokinase (PFK), catalyzes the formation of fructose-1,6-bisphosphate (F1,6BP) and ADP from fructose-6-phosphate (F6P) and ATP, and in many metabolic circumstances makes an important contribution to the control of flux through the glycolytic pathway. As a specific glycolytic target, PFK is particularly attractive as it catalyzes the first irreversible step in glycolysis, and structural and kinetic studies have shown very substantial and essential differences from corresponding host enzymes, allowing for the discovery of parasite-selective inhibitors. NIH Chemical Genomics Center [NCGC] NIH Molecular Libraries Probe Centers Network [MLPCN] MLPCN Grant: MH092153-01 Assay Submitter (PI): Malcom Walkinshaw, University of Edinburgh
Substrate buffer was dispensed into white, solid 1536-well plates at 3ul/well in 0.1M triethanolamine (TEA) buffer, pH 8.0, containing final concentrations of 5 mM MgCl2, 0.01% Tween20, 0.5 mM fructose-6-phosphate (F6P) and 0.1mM ATP. Then, 23nl of compounds or DMSO were delivered to each well using a pin tool. One ul T. brucei PFK (0.1M TEA, 0.01% Tween20, 0.1% bovine serum albumin (BSA) and 1.25nM PFK, final concentrations) was then dispensed, and plates were incubated at room temperature for 45 min. The luminescent detection reagent, Kinase-Glo Plus (Promega), was then added at 2ul/well and incubated for ten minutes at room temperature. The plates were measured on a ViewLux plate reader for luminescent signal using a clear filter with a one second exposure. The %Activity was determined from the corrected luminescence values. As no specific T. brucei PFK inhibitors have been identified in the literature, 1x (1.25nM) and 0x PFK enzyme controls (untreated) were included to normalize %Activity of identified inhibitors; 0x enzyme values corresponded to 100%Activity (full inhibition), while 1x PFK enzyme values were used to normalize 0% activity (no inhibition). The Kinase-Glo Plus protocol varies from the primary screen in that it measures ATP, rather than ADP, concentration, and thus provides a measure of substrate depletion, rather than of product formation. Concentration-response curves were fitted to the signals arising from the resulting luminescence. The concentration-effect curves were then classified based on curve quality (r2), response magnitude and degree of measured activity, and compounds were subsequently categorized based on their curve class. […] Keywords: T. brucei, phosphofructokinase, PFK, glycolysis, luminescence, MLSMR, MLPCN, NIH Roadmap, qHTS, NCGC

Potency, inactive:
COc1ccc(CC(=O)Nc2ccc(S(=O)(=O)Nc3cc(C)on3)cc2)cc1OC
Cc1cc(NC(=O)c2ccc(NC(=O)Cc3ccc(Cl)c(Cl)c3)cc2)no1

Potency, active:
Cc1cc(NS(=O)(=O)c2ccc(NC(=O)Cc3ccc(Cl)c(Cl)c3)cc2)no1 0.41 µM
Cc1cc(NS(=O)(=O)c2ccc(NC(=O)Cc3ccc4ccccc4c3)cc2)no1 5.17 µM
Cc1cc(NS(=O)(=O)c2ccc(NC(=O)Cc3ccc(Cl)c(C(F)(F)F)c3)cc2)no1 0.651 µM
Cc1cc(NS(=O)(=O)c2ccc(NC(=O)Cc3cccc(Cl)c3)cc2)no1 5.17 µM
O=C(Cc1ccc(Cl)c(Cl)c1)Nc1ccc(S(=O)(=O)Nc2ccccc2)cc1 10.3 µM
Cc1cc(NS(=O)(=O)c2ccc(NC(=O)Cc3ccc(Cl)c(Cl)c3)cc2)n(C)n1 1.03 µM
Cc1cc(NS(=O)(=O)Cc2ccc(NC(=O)Cc3ccc(Cl)c(Cl)c3)cc2)no1 2.91 µM
O=C(Cc1ccc(Cl)c(Cl)c1)Nc1ccc(S(=O)(=O)Nc2ccon2)cc1 0.231 µM
Cc1cc(NS(=O)(=O)c2ccc(NC(=O)Cc3ccc(Cl)cc3Cl)cc2)no1 4.61 µM
Cc1cc(NS(=O)(=O)c2ccc(NC(=O)Cc3ccc(C)c(C)c3)cc2)no1 16.3 µM
Cc1cc(NS(=O)(=O)c2ccc(NC(=O)Cc3ccc(Cl)cc3)cc2)no1 2.59 µM
O=C(Cc1ccc(Cl)c(Cl)c1)Nc1ccc(S(=O)(=O)Nc2ccn[nH]2)cc1 0.326 µM
O=C(Cc1ccc(Cl)c(Cl)c1)Nc1ccc(S(=O)(=O)Nc2cccc(O)c2)cc1 2.06 µM
Cc1cc(N[S+](=O)([O-])c2ccc3cc(NC(=O)Cc4ccc(Cl)c(Cl)c4)ccc3c2)no1 5.17 µM
Cc1cc(N(C)S(=O)(=O)c2ccc(NC(=O)Cc3ccc(Cl)c(Cl)c3)cc2)no1 2.59 µM
O=C(Cc1ccc(Cl)c(Cl)c1)Nc1ccc(S(=O)(=O)Nc2cccc(C(=O)O)c2)cc1 0.651 µM
O=C(Cc1ccc(Cl)c(Cl)c1)Nc1ccc(S(=O)(=O)Nc2cncnc2)cc1 0.651 µM
CN(C)c1cccc(NS(=O)(=O)c2ccc(NC(=O)Cc3ccc(Cl)c(Cl)c3)cc2)c1 16.3 µM
Cc1cc(NS(=O)(=O)c2ccc(N(C)C(=O)Cc3ccc(Cl)c(Cl)c3)cc2)no1 1.03 µM
Cc1cc(NS(=O)(=O)c2ccc(NC(=O)CCc3ccc(Cl)c(Cl)c3)cc2)no1 16.3 µM
Cc1cc(NS(=O)(=O)c2ccc(NCCc3ccc(Cl)c(Cl)c3)cc2)no1 11.6 µM
O=C(Cc1ccc(Cl)c(Cl)c1)Nc1ccc(S(=O)(=O)Nc2ccc(C(=O)O)cc2)cc1 0.326 µM
Cc1cc(N[S+](=O)([O-])c2ccc(NC(=O)Cc3ccc(Cl)nc3)cc2)no1 18.3 µM
Cc1cc(NS(=O)(=O)c2ccc(NC(=O)Cc3ccc(C)c(F)c3)cc2)no1 5.17 µM
Cc1cc(NS(=O)(=O)c2cccc(NC(=O)Cc3ccc(Cl)c(Cl)c3)c2)no1 16.3 µM
Cc1cc(NS(=O)(=O)c2ccc(NC(=O)Cc3ccc(Cl)c(Cl)c3)cc2)on1 0.366 µM
O=C(Cc1ccc(Cl)c(Cl)c1)Nc1ccc(S(=O)(=O)O)cc1 0.58 µM
Cc1cc(NS(=O)(=O)c2ccc(C(=O)NCc3ccc(Cl)c(Cl)c3)cc2)no1 2.31 µM
Cc1cc(NS(=O)(=O)c2ccc(NC(=O)Cc3ccc(Cl)c(F)c3)cc2)no1 0.73 µM

From PubChem BioAssay AID588329 (National Center for Advancing Translational Sciences (NCATS), 2011)
